From PubChem BioAssay (NCATS) come the findings set out here.

Results filed as inconclusive are left out. A call without a number means that no potency is given here. Activity calls are given as the source filed them. The call rests on the fitted dose curve.
Potency means the concentration at half of the fitted maximal effect.

The test can be described thus: A High-Content qHTS Against Drug Library for the Identification of Small Molecules that Inhibit DYT1 Early Onset Primary Dystonia-Associated Cell Pathology (AID 1645839). Conditions: HEK293 Flp-In EGFP-delE TorsinA, punctate imaging, 48 h; series mostly up to 46.1 µM. The essentials:
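Cells were seeded and left for 24 h, then dosed with compound alongside tetracycline induction of mutant EGFP-TorsinA. They were incubated for 48 h, fixed in 4% paraformaldehyde, permeabilized and imaged for mislocalization (%pathology) and cell count.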
Background: Quantitative high-throughput screening tests each substance at several concentrations.
As for `CCc1cccc2c(CCO)c[nH]c12`, the Potency result was “inactive”.

For `CCN(CC)CC(=O)Oc1ccc(NC(C)=O)cc1`, the Potency result is “inactive”.

Consider `COc1ccc2cc(C=O)ccc2c1`, for which the Potency result was “inactive”.

Consider `COc1c(N2C[C@@H]3CCCN[C@@H]3C2)c(F)cc2c(=O)c(C(=O)O)cn(C3CC3)c12`, for which the Potency result was “inactive”.

Consider `COC(=O)c1cc(Cl)ccc1OC`, for which the Potency result was “inactive”.

With `CCOCCn1c(C2CCN(CCc3ccc(C(C)(C)C(=O)O)cc3)CC2)nc2ccccc21`, the Potency result was “inactive”.

Consider `Cc1ccc(C(=O)C(=O)O)cc1C`, for which the Potency result was “inactive”.

On to `CCOC(=O)[C@H](CCc1ccccc1)N[C@@H](C)C(=O)N(CC(=O)O)C1Cc2ccccc2C1`, for which the Potency result was “inactive”.

On to `O=C(O)CCCC[C@@H]1SC[C@@H]2NC(=O)N[C@@H]21`, for which the Potency result was “inactive”.

Consider `Cc1oc(=O)oc1COC(=O)[C@@H]1N2C(=O)[C@@H](NC(=O)[C@H](N)c3ccccc3)[C@H]2SC1(C)C`, for which the Potency result was “inactive”.

Take `CN1C(=O)c2ccccc2C1=O`: the Potency result is “inactive”.

For `CN(C)CCN1CCN(c2cccc(Cl)c2)C1=O`, the Potency result was “inactive”.

Turning to `N#C/C(=C1/SC[C@@H](c2ccc(Cl)cc2Cl)S1)n1ccnc1`, the Potency entry is “inactive”.

On to `Cc1cc(O)c(C)c(C)c1O`, for which the Potency entry was “inactive”.

Regarding `CC(=O)N1CCN(c2ccc(O)cc2)CC1`, the Potency result is “inactive”.

In the case of `O=C(O)c1ccccc1S`, the Potency entry was “inactive”.

Take `CO/N=C(/C(=O)N[C@@H]1C(=O)N2C(C(=O)OCOC(=O)C(C)(C)C)=C(C)CS[C@H]12)c1csc(N)n1`: the Potency entry is “inactive”.

Turning to `CSCC[C@H](NC(=O)[C@H](Cc1c[nH]c2ccccc12)NC(=O)CCNC(=O)OC(C)(C)C)C(=O)N[C@@H](CC(=O)O)C(=O)N[C@@H](Cc1ccccc1)C(N)=O`, the Potency entry is “inactive”.

For the compound `Nc1c(NC/C=C\COc2cc(CN3CCCCC3)ccn2)c(=O)c1=O`, the Potency entry was “inactive”.

As to `c1ccc2occc2c1`, the Potency entry was “inactive”.

As to `CCOc1ccccc1OCC1CNCCO1` (configuration not stated), the Potency result is “inactive”.

Take `Cc1nc(C2CCCCC2)c(-c2ccc(S(N)(=O)=O)c(F)c2)o1`: the Potency entry is “inactive”.

`CCO[C@H](Cc1ccc(OCCc2ccc(OS(C)(=O)=O)cc2)cc1)C(=O)O`: the Potency result was “inactive”.

Take `C/C(=N/NC(=O)c1ccncc1)C(=O)O`: the Potency result is “inactive”.

As to `CCN1C(=O)c2ccccc2C1Nc1ccc(OCCN2CCCCC2)cc1` (configuration not stated), the Potency result is “inactive”.

Consider `CCC(C(=O)OCCN1CCOC(c2ccccc2)C1C)c1ccccc1` (configuration not stated), for which the Potency entry was “inactive”.

Consider `CCCCCCCCCCCCCC[N+](C)(C)C`, for which the Potency was 10 µM (active).
